# Laboratory results published in PubChem BioAssay (NCATS).
# Inconclusive results are not listed. Entries that show only a call come without a potency. Active and inactive are the calls of the source. The call rests on the fitted dose curve; in most records, active means well fitted cell-killing curve with a large enough effect; inconclusive means small, poorly fitted or top-dose-only effect, or effect the other way; inactive means no such curve, though single readings can be large or run the other way.
# Assay: Quantitative highthroughput screen to assess conditional lethalithy of NOMO1 cells grown in Human Plasma-Like Medium with dialyzed fetal bovine serum (HPLM+ds) (AID 1963878); further: nearly all actives have a fitted effect of over 35% in size
# Details: NOMO1 AML cells in HPLM+ds, CellTiter-Glo viability, 48 h; series mostly up to 45.8 µM
# Text: Assay Provider: Jason Cantor Ph.D.
# Department of Biochemistry
# University of Wisconsin-Madison, Madison, WI, USA
# Chemical screening studies have identified drug sensitivities across hundreds of cancer cell lines but most putative therapeutics fail to translate. Discovery and development of drug candidates in models that more accurately reflect nutrient levels in human blood is a major challenge. Here we performed high-throughput screens in conventional versus Human Plasma-Like Medium (HPLM) to identify compounds that were "missed" when screening using the artificial culture condition. Sets of conditional anticancer compounds spanned phases of clinical development and included non-oncology drugs were assessed. […] We also traced conditional phenotypes for several chemotherapeutics to availability of HPLM-specific metabolites and confirmed others for compounds whose reported targets are encoded by nonessential genes. Our findings establish generalizable strategies for exploiting conditional lethality in HPLM to reveal therapeutic candidates and mechanisms of action in cancer cells.
# Described herein are the results of each viability screens against three cell lines: NOMO1 (an acute myeloid leukemia cell line); P12-Ichikawa (a T-cell acute lymphoblastic leukemia); and SEM (a B-cell ALL). Each assay was screened using 3 different cell culture media: homemade human plasma-Like medium with 10% dialyzed fetal bovine serum (HPLM+ds); RPMI1640 with 10% untreated FBS and 5mM glucose (RPMI+s); and RPMI1640 with 10% dialyzed fetal bovine serum and 5 mM glucose (RPMI+ds).
# PROTOCOL TABLE (as described by Inglese J, Shamu CE and Guy RK. 2007)
# SEQUENCE No. (e.g., 1, 2, 3, etc.); […] (e.g., Cells, Incubation, Reagent, etc.); VALUE and DESCRIPTION.
# 1; Cells; 5 uL; white, solid bottom 1536-well Greiner assay plate.
# 2; Compounds; 23 nL; Kalypsis pin tool (Wako USA) equipped with a 1536-well pin head to transfer to the assay plates.
# 3; Incubation; 48 hours; 37C incubation.
# 4; Reagent; 3 uL; CellTiter Glo (Promega).
# 5; Incubation; 5 min, room temperature
# 6; Detection; Luminescence, Viewlux PerkinElmer.
# NOTES (numbers refer to Sequence numbers above)
# 1. Briefly, 5 ul of cell reagent was dispensed using a Multidrop Combi Dispenser. The NOMO1 and SEM cells were plated at 500 cells/well and the P12-Ichikawa line at 1000 cells/well.
# 2. After seeding the cells, 23 nL of MIPE 4.1 library compounds (in DMSO) were added to each plate using a Kalypsys 1536 Pintool dispenser. Bortezomib at final concentration of […] and DMSO were added to each plate as positive and negative controls respectively. For each screen, MIPE 4.1 compounds were added over an eleven-point concentration range […] in 3-fold dilutions.
# 3. Each plate was covered with a stainless steel gasketed lid to prevent evaporation and incubated for 48 hour at 37C, 95% relative humidity, and 5% CO2.
# 4-5. Three microliter CellTilter-GloTM luminescent substrate mix (Promega) reagent was added to the assay plate and incubated at room temperature for 5 min.
# 6. The luminescence signal was measured using a ViewLux (PerkinElmer) multiplate reader with a 2 second exposure time per plate. Data for each compound were normalized as percent viability such that measurements for DMSO and the empty well controls in each plate were defined as 100% and 0%, respectively.
# Potency means the concentration at half of the fitted maximal effect.
row,SMILES,Potency
1,N=c1c2c(-c3ccccc3)c(-c3ccccc3)n(Cc3ccccc3)c2ncn1C1CCC(O)CC1 (stereo not given),16.6 µM (active)
2,CC[C@@H]1[C@@H](C)O[C@@](O)([C@@H](C)[C@H](O)[C@H](C)[C@H]2OC(=O)C=CC=C[C@@H](C)[C@@H]([C@@H](C)[C@@H](O)[C@H](C)[C@@]3(O)C[C@H](O[C@H]4C[C@H](O)[C@H](O)[C@H](C)O4)[C@H](CC)[C@@H](C)O3)OC(=O)C=CC=C[C@@H]2C)C[C@H]1O[C@H]1C[C@H](O)[C@H](O)[C@H](C)O1,2.96 µM (active)
3,Clc1ccccc1C(c1ccccc1)(c1ccccc1)n1cccn1,inactive
4,C[C@@H]1O[C@@H](O[C@@H]2C=C3CC[C@@H]4[C@@H](CC[C@]5(C)[C@H](c6ccc(=O)oc6)CC[C@@]45O)[C@@]3(C)CC2)[C@H](O)[C@H](O)[C@H]1O,0.0332 µM (active)
5,CC(C)(O)C=CC(=O)[C@](C)(O)[C@H]1[C@H](O)C[C@]2(C)[C@@H]3CC=C4[C@@H](C=C(O)C(=O)C4(C)C)[C@]3(C)C(=O)C[C@@]12C,0.209 µM (active)
6,CN(C)CCc1ccc(O)cc1,inactive
7,O=C(O)CNC(=O)c1c(O)c2ccccc2n(Cc2ccccc2)c1=O,inactive
8,CC(=CCCC1=CCC(C2=CC(=O)OC2O)OC1O)CCC1=C(C)CCCC1(C)C (stereo not given),inactive
9,O=C1C=CC[C@@H]2[C@H]3CCCN4CCC[C@@H](CN12)[C@@H]34,inactive
10,CC(O)=C(C#N)C(=O)Nc1cc(Br)ccc1Br,inactive
11,Fc1ccc(C(OCCN2CCN(CCCc3ccccc3)CC2)c2ccc(F)cc2)cc1,20.9 µM (active)
12,O=C(O)C(=O)c1cn(Cc2ccccc2)c2ccc(-c3ccc(OC(F)(F)F)cc3)cc12,inactive
13,CC(C)[C@]12O[C@@H]1[C@@H]1O[C@]13[C@]1(O[C@H]1C[C@@H]1C4=C(CC[C@@]13C)C(=O)OC4)[C@H]2O,0.0012 µM (active)
14,CN(C)[C@@H]1C(=O)C(C(N)=O)=C(O)[C@@]2(O)C(=O)C3=C(O)c4c(O)cccc4[C@@](C)(O)[C@H]3C[C@@H]12,inactive
15,C#CCN(C)[C@H](C)Cc1ccccc1,inactive
16,c1cc2c(cc1[C@H]1OC[C@H]3[C@H]1CO[C@H]3c1ccc3c(c1)OCO3)OCO2,inactive
17,COC1(CS(=O)c2ccccc2)CCN(CCc2c[nH]c3ccc(F)cc23)CC1 (stereo not given),26.4 µM (active)
18,CCOC(=O)c1cncn1[C@H](C)c1ccccc1,inactive
19,C#C[C@]1(O)C=C[C@@H]2[C@@H]3CCC4=CC(=O)CC[C@@H]4[C@H]3CC[C@@]21CC,inactive
20,C[C@@H]1C[C@@H]([C@H](O)CC2CC(=O)NC(=O)C2)C(=O)[C@@H](C)C1,1.18 µM (active)

row,SMILES,Potency
1,O=P1(N(CCCl)CCCl)NCCCO1 (stereo not given),inactive
2,CC[C@H]1C=CC=CC[C@@H](C)[C@H](O)[C@@](C)(O)C(=O)[C@@H](C)[C@H](O)[C@@H](C)C(=O)[C@@H](C)[C@H](O)[C@@H](C)C=CC(=O)O[C@@H]2[C@@H](C)[C@H](CC1)O[C@]1(CC[C@H](C)[C@H](C[C@@H](C)O)O1)[C@H]2C,2.64 µM (active)
3,C#CC1(O)CCC2C3CCC4=CC(=O)CCC4(C)C3CCC21C (stereo not given),inactive
4,COC[C@H]1OC(=O)c2coc3c2[C@@]1(C)C1=C(C3=O)C2CCC(=O)[C@@]2(C)C[C@H]1OC(C)=O (stereo not given in full),inactive
5,CCC1(c2ccc(N)cc2)CCC(=O)NC1=O (stereo not given),inactive
6,Cc1nc(-c2ccc(-c3ccc(C(=O)N4CCc5cc6c(cc54)C4(CCN(C)CC4)CO6)cc3)c(C)c2)no1,inactive
7,C[C@H]([C@H](O)CCC(C)(C)O)[C@H]1CC[C@@]2(O)C3=CC(=O)[C@@H]4C[C@@H](O)[C@@H](O)C[C@]4(C)[C@@H]3CC[C@]12C,inactive
8,O=c1[nH]c2ccccc2n1CCCN1CCC(n2c(=O)[nH]c3cc(Cl)ccc32)CC1,inactive
9,C[C@]12CC[C@H](O)CC1=CC[C@H]1[C@H]3CCC(=O)[C@@]3(C)CC[C@@H]12,inactive
10,COc1cc(C(=O)N2CC[C@@H](O)[C@@H](N)C2)cc2nc(-c3cc4ccccc4n3CC3CC3)n(C)c12,0.234 µM (active)
11,CCc1c(C(=O)C(N)=O)c2c(OCC(=O)O)cccc2n1Cc1ccccc1,inactive
12,CC(=O)N(C)c1cccc(-c2ccnc3c(C(=O)c4cccs4)cnn23)c1,inactive
13,COc1ccc(C(CN(C)C)C2(O)CCCCC2)cc1 (stereo not given),inactive
14,Cc1c(C(=O)Nc2cccc(C(F)(F)F)c2)cc(-c2ccccc2)n1CCCN1CCOCC1,inactive
15,CC1=NN=C(c2ccc(N)cc2)c2cc3c(cc2C1)OCO3,inactive
16,COc1ccc2c(c[n+](C)c3c4cc5c(cc4ccc23)OCO5)c1OC,20.9 µM (active)
17,CC(NC(C)(C)C)C(=O)c1cccc(Cl)c1 (stereo not given),5.9 µM (active)
18,CC=C(C)C(=O)N[C@@H](c1ccccc1)[C@@H](O)C(=O)O[C@H]1C[C@@]2(O)[C@@H](OC(=O)c3ccccc3)[C@@H]3[C@]4(OC(C)=O)CO[C@@H]4C[C@H](O)[C@@]3(C)C(=O)[C@H](OC(C)=O)C(=C1C)C2(C)C,inactive
19,CC1(N2CCC(n3c([C@@H]4CCCNC4)nc4ccccc43)CC2)CCCCCCC1,13.2 µM (active)
20,O=c1[nH]c2ccccc2n1C1CCN(Cc2ccc(-c3[nH]c4cc5ncnc5cc4nc3-c3ccccc3)cc2)CC1,inactive
